The panel holds about 83,000 compounds, 20% with a hit somewhere; the sample as a whole holds those more often.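 Results are percent growth after 48 hours of single-concentration exposure. 100 means growth as in untreated cells, lower positive values show inhibition; negative values down to -100 show cell death.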 Activity calls are given as the source filed them. How the source made its calls: active means growth percent below 10; inactive means the rest.
Legend:
Assay in all cases: NCI-60 one-dose screen, 48 h (100 = growth as untreated, 0 = no growth, -100 = all killed)
Conditions in all cases: 10 µM
[1] = test system: SK-MEL-2 melanoma
[2] = test system: EKVX NSCLC
[3] = test system: SN12C renal
[4] = test system: UO-31 renal
[5] = test system: TK-10 renal
[6] = test system: ACHN renal
[7] = test system: CAKI-1 renal
[8] = test system: A498 renal
[9] = test system: CCRF-CEM leukemia
[10] = test system: MOLT-4 leukemia
[11] = test system: SR leukemia
[12] = test system: RPMI-8226 leukemia
[13] = test system: OVCAR-8 ovarian
[14] = test system: OVCAR-5 ovarian
[15] = test system: OVCAR-4 ovarian
[16] = test system: SK-OV-3 ovarian
[17] = test system: HS 578T breast
[18] = test system: NCI/ADR-RES ovarian
[19] = test system: IGROV1 ovarian
[20] = test system: OVCAR-3 ovarian

Measured: growth

C=CCNCCN1C(=O)c2ccc3c4c(ccc(c24)C1=O)C(=O)N(CCNCC=C)C3=O
active: [1] -45.9% | [2] -82% | [3] -78% | [4] -58.4% | [5] -6.43% | [6] -56.3% | [7] -64.2% | [8] -73.7% | [9] 4.83% | [10] -18.3% | [11] -8.69% | [13] -24% | [14] -52% | [15] -97.5% | [16] -38.6% | [17] 1.35% | [18] -12.9%
inactive: [12] 13.5%

COc1cc2c(cc1NC(=O)C(Cl)Cl)-c1ccc(NC(=O)C(Cl)Cl)cc1C2
inactive: [3] 58.6% | [8] 10.1% | [9] 81.9% | [10] 94.8% | [11] 86.4% | [16] 56.3% | [19] 43.1% | [17] 13.6%
active: [1] -14.7% | [2] -9.2% | [4] -9.34% | [5] -12.3% | [6] -43.4% | [7] -35.4% | [12] 1.01% | [13] -22.8% | [20] -44.6%

COc1ccc(/C(=N\N)C(=O)c2ccccc2)cc1 (tested in a mixture with another compound)
inactive: [1] 112% | [2] 91.4% | [3] 88.5% | [4] 81.1% | [5] 108% | [6] 98.3% | [7] 90.8% | [8] 83.2% | [9] 88.2% | [10] 80.4% | [12] 90% | [13] 103% | [14] 96.7% | [15] 95.9% | [16] 97.7% | [19] 107% | [20] 102% | [17] 97.1% | [18] 102%

COC(=O)c1cc2oc(/C=C3/SC(=S)N(N)C3=O)cc2n1Cc1ccccc1
inactive: [2] 55.8% | [3] 63.5% | [6] 48.5% | [7] 60.2% | [11] 20.8% | [13] 31.1% | [14] 72.6% | [15] 51% | [16] 98.2% | [20] 55% | [18] 52.5%
active: [1] -14% | [4] -22.1% | [5] -4.58% | [8] -76.4% | [9] 6.84% | [10] 4.64% | [12] -4.46% | [17] -27.4%

COc1ccc(C(=O)COc2cccc(/C=C3\Cc4ccccc4C3=O)c2)cc1
inactive: [1] 51.8% | [2] 87.8% | [3] 92.7% | [4] 12.1% | [5] 111% | [6] 95.8% | [7] 76.4% | [8] 94.7% | [9] 80.8% | [10] 85.8% | [11] 56.7% | [12] 57.9% | [13] 91.7% | [14] 88.5% | [15] 76.8% | [16] 95.8% | [20] 97.2% | [17] 86.9% | [18] 74.4%

COc1ccc2nc3cc(Cl)ccc3c(NCCCNCCO)c2c1
active: [1] -87.7% | [2] -12.9% | [3] 5.95% | [4] -11.5% | [5] -29.4% | [6] -9.61% | [8] -57% | [9] -1.87% | [10] 2.6% | [11] -8.29% | [12] -12.1% | [13] -23.2% | [14] -9.73% | [15] -35.9% | [19] 2.85% | [17] 6.23%
inactive: [7] 18.7% | [18] 62.4%

CCN(CC)CCCC(Nc1c2ccc(Cl)cc2nc2ccc(OC)cc12)c1ccc(F)cc1 (centres undefined)
active: [4] -43.3% | [5] -59.6% | [6] -58.9% | [9] -18.5% | [10] 2.74% | [11] -13.9% | [12] -33.3%
inactive: [1] 116% | [2] 40.2% | [3] 25.7% | [7] 87.6% | [8] 59.5% | [13] 15.2% | [14] 61.7% | [15] 12.6% | [19] 41.5% | [20] 108% | [17] 84% | [18] 28.9%

CN1CCN(CCCn2c(=O)c3sc4ncccc4c3n3nnc(-c4ccccc4)c23)CC1
inactive: [3] 47.5% | [8] 64.6% | [13] 16.9% | [14] 59.3% | [18] 33.1%
active: [1] -10.7% | [2] 2.42% | [4] -74.5% | [5] -44.3% | [6] -6.48% | [7] -39.2% | [9] -14.7% | [10] -20% | [11] -38% | [12] -2.66% | [15] -29% | [20] -47.4% | [17] -12.2%

O=C(Cn1cc(CO)nn1)Nc1nc2ccccc2s1
inactive: [1] 107% | [2] 94.1% | [3] 96.5% | [4] 72.6% | [5] 106% | [6] 104% | [7] 88.9% | [8] 118% | [9] 103% | [10] 104% | [11] 100% | [12] 107% | [13] 99.4% | [14] 101% | [15] 108% | [16] 104% | [19] 97.8% | [20] 101% | [17] 109% | [18] 101%

COc1cc(/C=C/c2cc(/C=C/c3ccc(O)c(OC)c3)n(C(=O)Nc3ccccc3Cl)n2)ccc1O
active: [1] -12.3% | [4] -34.8% | [7] 7.29% | [8] -11.8% | [9] -4.54% | [10] -4.57% | [11] -17.7% | [12] -22.3% | [13] 1.5% | [15] 6.59% | [16] -33.3% | [19] -6.58% | [20] -26.8% | [17] -4.71%
inactive: [2] 17.7% | [3] 14.2% | [5] 16.1% | [6] 12.8% | [18] 20.8%

COC(=O)C1OC1c1cc([N+](=O)[O-])ccc1OC (centres undefined)
inactive: [1] 111% | [2] 102% | [3] 107% | [4] 74.4% | [5] 107% | [6] 108% | [7] 83.2% | [8] 127% | [9] 96% | [10] 83.6% | [11] 84.4% | [13] 105% | [14] 105% | [15] 101% | [16] 92.1% | [19] 93% | [20] 109% | [17] 111%

NC(N)=N/N=C(\N=Nc1ccccc1)c1ccc(Cl)cc1
active: [4] 4.05% | [7] 1.66% | [9] -4.7% | [10] 2.47% | [18] 8.53%
inactive: [1] 52.5% | [2] 49.2% | [3] 76.3% | [5] 65.8% | [6] 25.1% | [8] 14.7% | [13] 26.2% | [14] 24.9% | [15] 51.8% | [16] 55.5% | [19] 46.3% | [20] 12.6% | [17] 65.2%

CC(=O)Nc1ccc(S(=O)(=O)c2ccnc3cc(Cl)ccc23)cc1
inactive: [1] 79.2% | [2] 86.7% | [3] 81% | [4] 106% | [5] 82.3% | [6] 69.3% | [7] 75.3% | [8] 95.9% | [9] 52.9% | [10] 68.8% | [11] 83.3% | [12] 72.1% | [13] 73.3% | [14] 100% | [15] 81.4% | [16] 88% | [19] 98.2% | [17] 85.2% | [18] 77.3%

COc1cc(/C=C2\CCCC3=C2N=C2SC(C)=CN2C3c2cc(OC)c(OC)c(OC)c2)cc(OC)c1OC (centres undefined)
active: [1] -19.6% | [3] -23.6% | [4] -37.2% | [5] 2.25% | [6] -78.6% | [8] -30.9% | [9] 1.41% | [10] 1.02% | [11] 0.0832% | [12] -17% | [13] -9.4% | [14] -15% | [19] 2.86% | [20] -2.36% | [18] 1.74%
inactive: [2] 19.6% | [7] 11.1% | [15] 39.6% | [16] 19.3% | [17] 49.9%

CC(C1=C(CN(C(=O)Cc2cn(-c3ccccc3)nc2-c2ccc(Cl)cc2)C(C)C)Cc2ccccc21)c1ccccn1 (centres undefined)
inactive: [1] 53% | [2] 41% | [3] 77% | [4] 27.4% | [5] 70.3% | [6] 60.4% | [7] 40.9% | [8] 50.6% | [9] 53.3% | [10] 29.3% | [11] 37.4% | [12] 36.5% | [13] 81.7% | [14] 85% | [15] 54.8% | [16] 65.4% | [20] 62.4% | [17] 80.7% | [18] 61.1%

COc1ccc2c(c1)C(=O)/C(=C/c1cccc(OCC(=O)c3ccc([N+](=O)[O-])cc3)c1)CO2
inactive: [2] 75.6% | [3] 65.6% | [6] 51.8% | [7] 16.3% | [8] 79.5% | [14] 57.3% | [15] 74% | [16] 90.7% | [20] 58.4%
active: [1] -47.3% | [4] -68% | [5] 3.16% | [9] -11.8% | [10] -38% | [11] -64.1% | [12] -50.5% | [13] 2.15% | [17] -26.8% | [18] -29.2%
